PubChem BioAssay (NCATS)
Records with an inconclusive call do not appear. Entries that show only a call come without a potency. Activity calls are given as the source filed them. Unless noted, the call rests on the fitted dose curve; in most records, active means well fitted curve in the direction sought with a large enough effect; inconclusive means small, poorly fitted or top-dose-only effect, or another doubt; inactive means no such curve, though single readings can be large; an effect the other way counts as inactive or inconclusive.

Assays:
[1] = target: Cytochrome P450 3A4 (Homo sapiens) (UniProt P08684); assay: qHTS Assay for Activators of Cytochrome P450 3A4 (AID 885); further: nearly all actives have a fitted effect of over 65% in size
Sequence of Cytochrome P450 3A4 (Homo sapiens) (P08684 whole entry, looked up): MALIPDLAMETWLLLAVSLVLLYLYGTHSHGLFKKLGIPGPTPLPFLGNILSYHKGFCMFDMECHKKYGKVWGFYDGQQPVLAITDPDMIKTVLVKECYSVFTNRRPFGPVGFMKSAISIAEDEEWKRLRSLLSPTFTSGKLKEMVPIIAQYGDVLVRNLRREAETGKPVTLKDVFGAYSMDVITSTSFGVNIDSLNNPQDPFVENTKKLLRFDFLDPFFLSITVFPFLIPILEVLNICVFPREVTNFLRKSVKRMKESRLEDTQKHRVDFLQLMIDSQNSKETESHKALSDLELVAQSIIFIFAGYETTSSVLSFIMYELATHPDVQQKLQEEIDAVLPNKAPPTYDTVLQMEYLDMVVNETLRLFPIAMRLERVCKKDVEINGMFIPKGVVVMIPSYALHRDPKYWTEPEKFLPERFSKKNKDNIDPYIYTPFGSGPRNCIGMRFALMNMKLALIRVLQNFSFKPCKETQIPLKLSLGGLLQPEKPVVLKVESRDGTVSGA
Outline: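 Signal was normalized against complete inhibition by 57 uM ketoconazole. The reaction used 20nM CYP3A4 with 25uM Luciferin-PPXE, 10-min compound preincubation and a 60-min NADPH-supported step at RT.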

[2] = Confirmation and Secondary Assay for Modulators of Hemoglobin Beta Chain Splicing at IVS2 654 locus (AID 910)
Outline: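 HeLa cells stably carrying EGFP interrupted by mutant beta-globin IVS2-654 intron (CMV-driven) were treated with compound for 2 days at 37C; corrected splicing was scored as total peak GFP intensity per well (488 nm excitation, 500-520 nm emission).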

[3] = Confirmation and Secondary Assay for Modulators of Hemoglobin Beta Chain Splicing at IVS2 705 locus (AID 930);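 further: HeLa cells stably expressing the EGFP-705 splicing reporter; GFP fluorescence per well restored by corrected splicing of the IVS2-705 intron in EGFP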
Outline: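 HeLa cells stably carrying EGFP interrupted by mutant beta-globin intron 2 (IVS2-705) treated 2 days at 37C with compound; 500 nM antisense PNA as control. Correct splicing read as total peak GFP intensity per well by laser-scanning cytometry.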

[4] = qHTS Assay for Lipid Storage Modulators (AID 1519; calls by dose curve); conditions: Drosophila S3 cells, BODIPY lipid droplet/cell ratio, laser cytometry, cells loaded with oleic acid
Outline: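 Cells seeded at 5,000 per well were treated with compounds over a concentration series and loaded with oleic acid (400 uM, as added). Lipid droplet fluorescence (488 nm excitation, 500-530 nm channel) was read by laser-scanning cytometry and normalized to 20 uM Triacsin C.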

[5] = target: ATP-dependent 6-phosphofructokinase (Trypanosoma brucei brucei) (UniProt O15648); assay: qHTS Assay to Find Inhibitors of T. brucei phosphofructokinase: hit validation (AID 492961);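 further: luminescence reports ADP formed as PFK phosphorylates fructose-6-phosphate with ATP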
Sequence of ATP-dependent 6-phosphofructokinase (Trypanosoma brucei brucei) (O15648 whole entry, looked up): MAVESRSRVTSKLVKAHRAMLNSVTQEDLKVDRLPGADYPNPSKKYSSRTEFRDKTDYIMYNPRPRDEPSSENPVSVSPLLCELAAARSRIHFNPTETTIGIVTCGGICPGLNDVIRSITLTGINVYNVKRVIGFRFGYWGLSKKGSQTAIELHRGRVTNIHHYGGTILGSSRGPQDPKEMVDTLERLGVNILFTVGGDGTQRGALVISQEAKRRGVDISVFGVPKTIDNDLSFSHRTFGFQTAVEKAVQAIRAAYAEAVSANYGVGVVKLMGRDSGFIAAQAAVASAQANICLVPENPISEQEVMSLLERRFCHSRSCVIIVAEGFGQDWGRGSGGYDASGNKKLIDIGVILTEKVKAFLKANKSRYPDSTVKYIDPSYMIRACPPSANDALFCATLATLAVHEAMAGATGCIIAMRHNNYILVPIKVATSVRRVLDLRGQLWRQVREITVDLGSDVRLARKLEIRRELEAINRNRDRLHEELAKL
Outline: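 Percent activity derived from corrected luminescence, normalized between 0x and 1x enzyme controls, then fitted to concentration-response curves. Conditions: 1.25 nM PFK, 0.1 mM ATP, 0.5 mM F6P, 45 min RT.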

[6] = target: Ubiquitin carboxyl-terminal hydrolase 1 (Homo sapiens) (UniProt O94782); assay: Inhibitors of USP1/UAF1: Pilot qHTS (AID 504865);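 further: rhodamine fluorescence freed from ubiquitin-rhodamine substrate followed over time; top concentration of the series differs between compounds; nearly all actives have a fitted effect of over 35% in size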
Sequence of Ubiquitin carboxyl-terminal hydrolase 1 (Homo sapiens) (O94782 whole entry, looked up): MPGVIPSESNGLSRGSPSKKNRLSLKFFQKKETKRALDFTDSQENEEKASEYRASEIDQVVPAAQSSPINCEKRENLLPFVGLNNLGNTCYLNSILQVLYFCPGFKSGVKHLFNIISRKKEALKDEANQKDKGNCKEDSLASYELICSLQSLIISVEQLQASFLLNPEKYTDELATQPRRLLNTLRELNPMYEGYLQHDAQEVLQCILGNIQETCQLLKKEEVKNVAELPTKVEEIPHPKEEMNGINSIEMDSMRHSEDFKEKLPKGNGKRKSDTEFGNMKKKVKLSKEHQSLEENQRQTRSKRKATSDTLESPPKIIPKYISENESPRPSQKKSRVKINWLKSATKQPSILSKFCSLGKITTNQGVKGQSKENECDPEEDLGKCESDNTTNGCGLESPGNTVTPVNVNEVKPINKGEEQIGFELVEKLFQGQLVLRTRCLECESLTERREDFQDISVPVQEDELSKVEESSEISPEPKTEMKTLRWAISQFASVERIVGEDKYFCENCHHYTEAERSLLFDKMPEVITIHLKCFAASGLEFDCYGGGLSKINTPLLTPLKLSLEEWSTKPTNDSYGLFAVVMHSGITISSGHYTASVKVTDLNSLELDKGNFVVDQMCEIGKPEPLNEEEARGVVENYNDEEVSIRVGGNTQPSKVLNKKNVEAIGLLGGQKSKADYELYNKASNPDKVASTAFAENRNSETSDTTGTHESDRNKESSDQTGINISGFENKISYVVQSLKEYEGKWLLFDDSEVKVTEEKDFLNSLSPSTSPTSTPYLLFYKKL
Outline: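 1nM USP1/UAF1 + cpd, 15 min RT; start w/ Ub-Rho 150nM final; kinetic FL 480/540 nm, 6 reads q60 s. Buffer 50mM HEPES pH 7.8, 0.5mM EDTA, 1mM TCEP, 0.01% Tween-20, 0.1 mg/ml BSA.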

[7] = S16 Schwann cell PMP22 intronic element firefly luciferase assay (AID 624032); further: potency means the concentration at half of the fitted maximal effect; nearly all actives have a fitted effect of over 30% in size
Outline: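 Rat S16 Schwann cells stably carrying a PMP22 intronic element-driven Fluc reporter were seeded overnight, then exposed to compounds for 24 h at 37 °C. Luminescence was normalized to PTC124 (positive control) and DMSO (0% activity).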

[8] = qHTS to identify inhibitors of the type 1 interferon - major histocompatibility complex class I in skeletal muscle: primary screen against the NCATS Mechanism Interrogation Plate v5.0 (MIPE) Libary (AID 1347411); further: nearly all actives have a fitted effect of over 65% in size; further: potency means the concentration at half of the fitted maximal effect
Outline: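 Luminescence from HiBiT-tagged endogenous HLA-B*08:01 served as the MHC class I read-out. CRISPR-engineered C25cl48 human myoblasts received 4.0 ng/ml IFN-beta plus compound for 24 hrs, with an 11-point, 1:3 series topping at 46 uM final.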

[9] = Primary qHTS for inhibitors of nuclear receptor binding SET domain protein 2 (NSD2) in an isogenic RCH-ACV NSD2 p.E1099K mutant (9B) (AID 1645876); further: potency means the concentration at half of the fitted maximal effect; nearly all actives have a fitted effect of over 70% in size
[10] = Primary qHTS for inhibitors of nuclear receptor binding SET domain protein 2 (NSD2) in an RCH-ACV wild type WT cells (2C) (AID 1645877); further: potency means the concentration at half of the fitted maximal effect; nearly all actives have a fitted effect of over 70% in size
[11] = target: Glutathione peroxidase 1 (Homo sapiens) (UniProt P07203); assay: Primary qHTS Assay for Inhibitors of Recombinant Selenoprotein Glutathione Peroxidase 1 (GPX1) (AID 1845191); further: nearly all actives have a fitted effect of over 65% in size
Sequence of Glutathione peroxidase 1 (Homo sapiens) (P07203 whole entry, looked up): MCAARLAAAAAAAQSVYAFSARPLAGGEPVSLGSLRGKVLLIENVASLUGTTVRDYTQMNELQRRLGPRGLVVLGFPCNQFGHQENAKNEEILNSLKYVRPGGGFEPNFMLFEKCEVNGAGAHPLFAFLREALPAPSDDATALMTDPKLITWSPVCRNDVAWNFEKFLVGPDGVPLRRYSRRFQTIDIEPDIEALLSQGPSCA
Outline: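 Recombinant GPX1 (10 nM final) was preincubated with compound for 30 min at room temperature, then reacted with 1 mM GSH, 0.5 mM CHP, 0.5 mM NADPH and 100 nM glutathione reductase; NADPH fluorescence (340/450 nm) was read at 0 and 15 min.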

[12] = qHTS drug screen for cell cycle checkpoint inhibitors in PARPi-resistant BRCA-mutant ovarian cancer cell lines. (AID 1963452; calls by dose curve); conditions: PEO1/OlaR viability, CellTiter-Glo luminescence, 96 h, stronger effect = lower value
Outline: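 PEO1, PEO4 and PEO1/OlaR ovarian cancer cells, 600 per well, exposed 96 h at 37C to a dilution series. Viability read by CellTiter-Glo luminescence, normalized to DMSO and empty wells; activity summarized as Z-AUC.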

[13] = qHTS profiling for inhibitors of Plasmodium falciparum proliferation (AID 504749); further: nearly all actives have a fitted effect of over 60% in size; further: potency means the concentration at half of the fitted maximal effect; conditions: P. falciparum in erythrocytes, SYBR Green DNA, 72 h, at 28.7 µM (top of the series)
Outline: (§1)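 Parasite proliferation within erythrocytes, 72 h exposure. Endpoint: SYBR Green I fluorescence after overnight lysis at room temperature. Controls: 0.29 uM artemisinin, DMSO.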

[14] = tested on: 3D7; assay: as above; conditions: P. falciparum in erythrocytes, SYBR Green DNA, 72 h; series mostly up to 28.7 µM
Outline: as §1

[15] = tested on: ATS189; assay: as above; conditions: P. falciparum in erythrocytes, SYBR Green DNA, 72 h; series mostly up to 28.7 µM
Outline: as §1

[16] = tested on: CP185; assay: as above; conditions: P. falciparum in erythrocytes, SYBR Green DNA, 72 h; series mostly up to 28.7 µM
Outline: as §1

[17] = tested on: CP192; assay: as above; conditions: P. falciparum in erythrocytes, SYBR Green DNA, 72 h; series mostly up to 28.7 µM
Outline: as §1

[18] = tested on: CP194; assay: as above; conditions: P. falciparum in erythrocytes, SYBR Green DNA, 72 h; series mostly up to 28.7 µM
Outline: as §1

[19] = tested on: CP201; assay: as above; conditions: P. falciparum in erythrocytes, SYBR Green DNA, 72 h; series mostly up to 28.7 µM
Outline: as §1

[20] = tested on: CP238; assay: as above; conditions: P. falciparum in erythrocytes, SYBR Green DNA, 72 h; series mostly up to 28.7 µM
Outline: as §1

[21] = tested on: CP247; assay: as above; conditions: P. falciparum in erythrocytes, SYBR Green DNA, 72 h; series mostly up to 28.7 µM
Outline: as §1

[22] = tested on: CP250; assay: as above; conditions: P. falciparum in erythrocytes, SYBR Green DNA, 72 h; series mostly up to 28.7 µM
Outline: as §1

[23] = tested on: CP262; assay: as above; conditions: P. falciparum in erythrocytes, SYBR Green DNA, 72 h; series mostly up to 28.7 µM
Outline: as §1

[24] = tested on: CP265; assay: as above; conditions: P. falciparum in erythrocytes, SYBR Green DNA, 72 h; series mostly up to 28.7 µM
Outline: as §1

[25] = tested on: CP266; assay: as above; conditions: P. falciparum in erythrocytes, SYBR Green DNA, 72 h; series mostly up to 28.7 µM
Outline: as §1

[26] = tested on: CP268; assay: as above; conditions: P. falciparum in erythrocytes, SYBR Green DNA, 72 h; series mostly up to 28.7 µM
Outline: as §1

[27] = tested on: CP291; assay: as above; conditions: P. falciparum in erythrocytes, SYBR Green DNA, 72 h; series mostly up to 28.7 µM
Outline: as §1

[28] = tested on: CP297; assay: as above; conditions: P. falciparum in erythrocytes, SYBR Green DNA, 72 h; series mostly up to 28.7 µM
Outline: as §1

[29] = tested on: CP315; assay: as above; conditions: P. falciparum in erythrocytes, SYBR Green DNA, 72 h; series mostly up to 28.7 µM
Outline: as §1

[30] = tested on: CP325; assay: as above; conditions: P. falciparum in erythrocytes, SYBR Green DNA, 72 h; series mostly up to 28.7 µM
Outline: as §1

[31] = tested on: CP329; assay: as above; conditions: P. falciparum in erythrocytes, SYBR Green DNA, 72 h; series mostly up to 28.7 µM
Outline: as §1

[32] = tested on: CP335; assay: as above; conditions: P. falciparum in erythrocytes, SYBR Green DNA, 72 h; series mostly up to 28.7 µM
Outline: as §1

[33] = tested on: DFO2036; assay: as above; conditions: P. falciparum in erythrocytes, SYBR Green DNA, 72 h; series mostly up to 28.7 µM
Outline: as §1

[34] = tested on: DIV30; assay: as above; conditions: P. falciparum in erythrocytes, SYBR Green DNA, 72 h; series mostly up to 28.7 µM
Outline: as §1

[35] = tested on: Dd2; assay: as above; conditions: P. falciparum in erythrocytes, SYBR Green DNA, 72 h; series mostly up to 28.7 µM
Outline: as §1

[36] = tested on: ECU; assay: as above; conditions: P. falciparum in erythrocytes, SYBR Green DNA, 72 h; series mostly up to 28.7 µM
Outline: as §1

[37] = tested on: FAB9; assay: as above; conditions: P. falciparum in erythrocytes, SYBR Green DNA, 72 h; series mostly up to 28.7 µM
Outline: as §1

[38] = tested on: GB4; assay: as above; conditions: P. falciparum in erythrocytes, SYBR Green DNA, 72 h; series mostly up to 28.7 µM
Outline: as §1

[39] = tested on: HB3; assay: as above; conditions: P. falciparum in erythrocytes, SYBR Green DNA, 72 h; series mostly up to 28.7 µM
Outline: as §1

[40] = tested on: P94_40; assay: as above; conditions: P. falciparum in erythrocytes, SYBR Green DNA, 72 h; series mostly up to 28.7 µM
Outline: as §1

[41] = tested on: PAD; assay: as above; conditions: P. falciparum in erythrocytes, SYBR Green DNA, 72 h; series mostly up to 28.7 µM
Outline: as §1

[42] = tested on: SC27B; assay: as above; conditions: P. falciparum in erythrocytes, SYBR Green DNA, 72 h; series mostly up to 28.7 µM
Outline: as §1

[43] = tested on: TAB113; assay: as above; conditions: P. falciparum in erythrocytes, SYBR Green DNA, 72 h; series mostly up to 28.7 µM
Outline: as §1

[44] = target: Cytochrome P450 2D6 (Homo sapiens) (UniProt P10635); assay: Cytochrome P450 family 2 subfamily D member 6 (CYP2D6) small molecule antagonists: luciferase biochemical (cell-free) qHTS assay (AID 1645840; active means well fitted curve in the direction sought with a large enough effect in the repeat runs; an effect the other way counts as inactive or inconclusive; further: nearly all actives have a fitted effect of over 55% in size)
Sequence of Cytochrome P450 2D6 (Homo sapiens) (P10635 whole entry, looked up): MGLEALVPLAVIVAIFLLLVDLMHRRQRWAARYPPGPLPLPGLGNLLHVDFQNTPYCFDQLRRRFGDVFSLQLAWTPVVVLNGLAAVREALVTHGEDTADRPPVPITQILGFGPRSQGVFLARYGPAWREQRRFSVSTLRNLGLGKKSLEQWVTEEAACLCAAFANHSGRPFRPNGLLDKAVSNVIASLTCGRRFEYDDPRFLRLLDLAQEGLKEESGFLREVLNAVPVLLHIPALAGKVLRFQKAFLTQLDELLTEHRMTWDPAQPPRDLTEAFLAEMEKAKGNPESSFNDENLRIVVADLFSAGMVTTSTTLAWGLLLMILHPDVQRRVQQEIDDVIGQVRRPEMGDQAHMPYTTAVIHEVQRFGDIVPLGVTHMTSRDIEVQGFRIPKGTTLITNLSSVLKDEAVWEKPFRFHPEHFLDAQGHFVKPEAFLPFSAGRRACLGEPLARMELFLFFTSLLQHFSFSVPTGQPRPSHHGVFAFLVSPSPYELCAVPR
Outline: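 P450-Glo luminescent screen: recombinant CYP2D6 enzyme–proluciferin substrate mix preincubated with compound 10 min at room temperature, then NADPH regeneration added for 1 h at room temperature. Detection reagent added for 20 min; luciferin light read as relative luminescence units.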

[45] = target: Cytochrome P450 2C9 (Homo sapiens) (UniProt P11712); assay: Cytochrome P450 family 2 subfamily C member 9 (CYP2C9) small molecule antagonists: luciferase biochemical (cell-free) qHTS assay (AID 1645842; active means well fitted curve in the direction sought with a large enough effect in the repeat runs; an effect the other way counts as inactive or inconclusive; further: nearly all actives have a fitted effect of over 55% in size)
Sequence of Cytochrome P450 2C9 (Homo sapiens) (P11712 whole entry, looked up): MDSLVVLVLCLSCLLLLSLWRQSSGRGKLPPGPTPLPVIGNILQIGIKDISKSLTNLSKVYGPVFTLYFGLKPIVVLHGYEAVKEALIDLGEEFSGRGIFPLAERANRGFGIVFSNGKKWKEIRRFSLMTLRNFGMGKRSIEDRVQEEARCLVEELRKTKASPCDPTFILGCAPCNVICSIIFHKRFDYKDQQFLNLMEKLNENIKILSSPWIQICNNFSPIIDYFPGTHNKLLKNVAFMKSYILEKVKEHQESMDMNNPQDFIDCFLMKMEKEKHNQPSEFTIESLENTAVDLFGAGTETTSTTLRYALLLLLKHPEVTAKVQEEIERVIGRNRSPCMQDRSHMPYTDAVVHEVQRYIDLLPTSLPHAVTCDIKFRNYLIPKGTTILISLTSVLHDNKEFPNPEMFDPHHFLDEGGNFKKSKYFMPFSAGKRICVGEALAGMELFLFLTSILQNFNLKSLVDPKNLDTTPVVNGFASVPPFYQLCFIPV
Outline: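 Luminescence, after 20 min with luciferin detection reagent, reflected CYP2C9 turnover during a 1 h NADPH-driven reaction at 37C. Enzyme-substrate mix contained 0.4% bovine serum albumin and was preincubated with compound 10 min at room temperature.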

[46] = target: Phospholipid hydroperoxide glutathione peroxidase GPX4 (Homo sapiens) (UniProt P36969); assay: Primary qHTS Assay for Inhibitors of Recombinant Selenoprotein Glutathione Peroxidase 4 (GPX4) (AID 1845192); conditions: outcome: dose series up to 50 µM unless noted; further: nearly all actives have a fitted effect of over 65% in size
Sequence of Phospholipid hydroperoxide glutathione peroxidase GPX4 (Homo sapiens) (P36969 whole entry, looked up): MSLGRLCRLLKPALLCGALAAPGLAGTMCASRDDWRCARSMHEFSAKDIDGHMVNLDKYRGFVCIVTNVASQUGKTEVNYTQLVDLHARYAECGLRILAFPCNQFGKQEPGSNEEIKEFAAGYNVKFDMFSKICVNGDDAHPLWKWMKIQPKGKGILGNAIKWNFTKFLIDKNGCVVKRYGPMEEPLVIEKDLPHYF
Outline: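 GR-coupled readout: 100 nM GR, 1 mM GSH, 0.5 mM NADPH; NADPH fluorescence (ex 340/em 450 nm) read at t=0 and after 15 min RT. GPX4 200 nM, preincubated 30 min with compound; substrate 0.5 mM CHP.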

[47] = measured here: PEO1 parental Z-AUC

## C=C1CCC2[C@](C)(CO)C(O)CC[C@]2(C)C1C/C=C1/C(=O)OCC1O (stereo not given in full)
[1]
  Potency: inactive
[2]
  outcome: inactive
[3]
  outcome: inactive
[4]; at 57.5 µM (top of the series)
  activity change, negative = inhibition: 2.99% (inactive)
[4]; measured here: cell count channel max response
  max response: 11%
[4]; measured here: lipid channel max response
  max response: 17.4%
[5]
  outcome: inactive
[6]
  Potency: inactive
[7]
  Potency: 14.4 µM (active)
[8]
  Potency: 13.1 µM (active)
[9]
  Potency: 7.42 µM (active)
[10]
  Potency: 7.42 µM (active)
[11]
  Potency: inactive
[12]
  Z-AUC: 0.689 (inactive)
[12]; [47]
  Z-AUC: -0.31
[12]; measured here: PEO4 Z-AUC
  Z-AUC: -0.312
[13]; parasite line A
  activity, negative = inhibition: -24.6% (inactive)
[13]; parasite line B
  activity, negative = inhibition: -25.9% (inactive)
[14]
  Potency: inactive
[15]
  Potency: inactive
[16]
  Potency: inactive
[17]
  Potency: inactive
[18]
  Potency: inactive
[19]
  Potency: inactive
[20]
  Potency: inactive
[21]
  Potency: 11.2 µM (active)
[22]
  Potency: 12.6 µM (active)
[23]
  Potency: inactive
[24]
  Potency: inactive
[25]
  Potency: inactive
[26]
  Potency: inactive
[27]
  Potency: inactive
[28]
  Potency: inactive
[29]
  Potency: inactive
[30]
  Potency: inactive
[31]
  Potency: inactive
[32]
  Potency: inactive
[33]
  Potency: inactive
[34]
  Potency: inactive
[35]
  Potency: inactive
[36]
  Potency: inactive
[37]
  Potency: inactive
[38]
  Potency: inactive
[39]
  Potency: inactive
[40]
  Potency: inactive
[41]
  Potency: inactive
[42]
  Potency: inactive
[43]
  Potency: inactive

## CC(=NNC(=O)c1cccc(S(=O)(=O)N2CCOCC2)c1)c1cc(Cl)ccc1O
[8]
  Potency: inactive
[9]
  Potency: 2.09 µM (active)
[10]
  Potency: 1.48 µM (active)

## Cc1c(CN2CCN(C(=O)[C@H](C)O)CC2)sc2c(N3CCOCC3)nc(-c3cnc(N)nc3)nc12
[8]
  Potency: 0.262 µM (active)
[44]
  Potency: inactive
[45]
  Potency: inactive
[9]
  Potency: 0.0417 µM (active)
[10]
  Potency: 0.0742 µM (active)
[46]
  Potency: inactive
[12]
  Z-AUC: 0.0318 (inactive)
[12]; [47]
  Z-AUC: 0.386
[12]; measured here: PEO4 Z-AUC
  Z-AUC: 0.839
